Reference: PubChem BioAssay
The source made the active and inactive calls.

test: osmotic lysis modulators in infected erythrocytes, primary screen, PSAC antagonist project, cell-based, P. falciparum Indochina, OD700, 3 h (AID 1156); settings: higher = more signal, called active from +8 up or from −8 down

z-score, active:
COCC(=C=CC[C@H](O)c1ccccc1OCCO)C[C@H](O)c1cc(Cl)cc(Cl)c1O -9.18

z-score, inactive:
O=C1O[C@@H](c2ccccc2)[C@@H](c2ccccc2)N2[C@@H](c3ccc(OCCO)cc3)[C@]3(C(=O)Nc4ccccc43)[C@@H](C(=O)NC[C@H](O)c3ccccc3)[C@H]12 0.539
C=C(/C(=C/C[C@@H](OC(C)=O)c1ccc(OCCO)cc1)c1cnc2ccccc2c1)C(C)C 1.79
O=C1OCC=C[C@H]2OC34C=CCN(CCN5CCOCC5)C(=O)[C@H]3N(CCCO)C(=O)[C@@H]4[C@@H]12 (stereo not given in full) 1.27
C=CC[C@]1(C(=O)NCCCOC)N=C(c2ccc(OCCCO)cc2)O[C@H]1c1ccccc1N=[N+]=[N-] 3.35
COC(=O)c1c(CC[C@@H](CO)NC(=O)N2CCC[C@H]2Cn2cc(-c3ccccn3)nn2)oc(C(C)=O)c1C(=O)OC -0.315
C=CCN(Cc1ccccc1)C(=O)C(c1cccs1)N(CCOCCO)C(=O)/C=C\C(=O)O (stereo not given) 0.213
CCN(CC)c1ccc(N2CC=CC34O[C@@H]5/C=C\CCCOC(=O)C5[C@H]3C(=O)N(CCO)[C@@H]4C2=O)cc1 (stereo not given in full) 0.227
C=CC[C@@]1(C(N)=O)N=C(c2ccc(OCCCO)cc2)O[C@@H]1c1ccccc1CN=[N+]=[N-] 2
O=C1c2ccccc2[C@](Cc2ccccc2I)(C(=O)NC2CC2)[C@H](c2ccc(CO)cc2)N1C1CCCCC1 3.82
O=C(NCc1ccccc1)[C@@]1(CCS(=O)(=O)c2ccccc2)N=C(c2ccc(OCCCO)cc2)O[C@H]1c1ccccc1 0.559
CCCCCN1CC=CC23O[C@@H]4/C=C\CCCOC(=O)C4[C@H]2C(=O)N(CCCO)[C@@H]3C1=O (stereo not given in full) -1.43
C=CCNC(=O)[C@@H]1[C@H]2C(=O)O[C@H](c3ccccc3)[C@H](c3ccccc3)N2[C@H](c2ccccc2OCCO)[C@@]12C(=O)N(C(=O)OCCOC)c1ccc(C#CCNC(N)=O)cc12 1.3
COCCOC(=O)N1C(=O)[C@@]2(c3cc(C#CCCO)ccc31)[C@H](C(=O)N1CCN(c3ncccn3)CC1)[C@H]1C(=O)O[C@H](c3ccccc3)[C@H](c3ccccc3)N1[C@@H]2c1ccccc1OCCO 0.288
COc1ccc(CCN2C(=O)[C@@]3(c4ccc([N+](=O)[O-])cc4)CC(=O)N(C4CCCCC4)[C@@H]3c3ccc(CO)cc32)cc1 -0.979
CCOC(=O)C[C@H]1[C@H](OC(=O)c2ccc(C(=O)c3ccccc3)cc2)[C@@H](NC(=O)c2ccc(-c3ccccc3)cc2)c2cc(OCCCO)ccc2N1C(=O)c1ccccc1 -0.559
COC(=O)C(CC#Cc1ccc2c(c1)[C@]1(C(=O)N2)[C@H](c2ccc(O)cc2)N2[C@H](c3ccccc3)[C@H](c3ccccc3)OC(=O)[C@H]2[C@@H]1C(=O)Nc1nc2ccccc2s1)C(=O)OC -0.0671
O=C1[C@H]2C=C(Br)[C@H](C[C@@H]2OCCCCO)[C@@]12CO2 1.17
Cc1ccc(C(C)CC(O)C2C=CC3C(=O)N(c4ccccc4)C(=O)C3N2Nc2ccc([N+](=O)[O-])cc2)o1 (stereo not given) 0.0777
COCCOC(=O)N1C(=O)[C@@]2(c3cc(C#CCCO)ccc31)[C@H](C(=O)Nc1nc3ccccc3s1)[C@H]1C(=O)O[C@H](c3ccccc3)[C@H](c3ccccc3)N1[C@@H]2c1ccc(OCCO)cc1 0.708
CCCCC(O)C1C=CC2C(=O)N(c3ccccc3)C(=O)C2N1Nc1ccccc1F (stereo not given) 0.273
[N-]=[N+]=Nc1ccccc1C[C@]1(C(=O)NCC(O)CO)N=C(c2ccc(OCCCO)cc2)O[C@H]1c1ccccc1N=[N+]=[N-] (stereo not given in full) 0.581
C=C(CCCC)/C(=C/C[C@@H](OC(C)=O)c1ccccc1OCCO)c1cnc2ccccc2c1 1.96
OC([C@@H]1CC(c2ccccc2)=NO1)[C@H]1CC(c2ccccc2)=NO1 (stereo not given in full) 0.291
[N-]=[N+]=NCc1ccccc1[C@H]1OC(c2ccc(OCCCO)cc2)=N[C@@]1(Cc1ccccc1)C(=O)NCc1ccccc1 1.96
O=C(NCc1ccccc1)[C@@H]1c2ccccc2C(=O)N(CC23CC4CC(CC(C4)C2)C3)[C@H]1c1ccc(CO)cc1 1.76

test: PSAC antagonists in infected red cells, primary screen, cell-based, P. falciparum Indochina, OD700, 18 h (AID 1157); settings: P. falciparum Indochina infected erythrocytes, osmotic lysis OD700, 18 h; higher = more signal, called active from +8 up or from −8 down

z-score, active:
[N-]=[N+]=NCc1ccccc1C[C@]1(C(=O)O)N=C(c2ccc(OCCCO)cc2)O[C@H]1c1ccccc1N=[N+]=[N-] 10
C=CC[C@]1(C(=O)NCCCOC)N=C(c2ccc(OCCCO)cc2)O[C@H]1c1ccccc1N=[N+]=[N-] 8.48

z-score, inactive:
O=C1C2C=CC(C(O)C3CCCCC3)N(Nc3ccc([N+](=O)[O-])cc3)C2C(=O)N1c1ccccc1 (stereo not given) 1.42
C=CCNC(=O)[C@H]1[C@@H]2C(=O)O[C@@H](c3ccccc3)[C@@H](c3ccccc3)N2[C@@H](c2ccc(OCCO)cc2)[C@]12C(=O)N(C(=O)OCCOC)c1ccccc12 0.759
O=C1C2C=CC(C(O)c3c(F)cccc3Cl)N(Nc3ccccc3)C2C(=O)N1c1ccccc1 (stereo not given) 1.93
CC(C)c1ccc(NN2C(C(O)c3cc(C(F)(F)F)cc(C(F)(F)F)c3)C=CC3C(=O)N(c4ccccc4)C(=O)C32)cc1 (stereo not given) 2.32
O=C1O[C@H](c2ccccc2)[C@H](c2ccccc2)N2[C@H]1[C@@H](C(=O)NC[C@H](O)c1ccccc1)[C@]1(C(=O)Nc3ccccc31)[C@H]2c1ccc(OCCO)cc1 1.47
COC(=O)[C@@]1(Cc2ccc(F)cc2)[C@H]2c3cc(C(=O)N4CCCC4)n(Cc4ccc(C)o4)c3C[C@H]2CN1C(=O)c1ccccc1 0.886
COc1ccc([Si](C)(C)[C@H]2[C@H](CCn3cc([C@H](O)c4ccccc4)nn3)O[C@@]3(C(=O)N(Cc4cccc(N5CCOC5=O)c4)c4ccccc43)[C@@H]2C)cc1 1.4
COc1ccc(CCNC(=O)[C@@]2(C)c3ccccc3C(=O)N(Cc3cc(F)cc(C(F)(F)F)c3)[C@H]2c2ccc(CO)cc2)cc1 0.526
O=C1O[C@@H](c2ccccc2)[C@@H](c2ccccc2)N2[C@@H](c3ccc(OCCO)cc3)[C@]3(C(=O)Nc4ccccc43)[C@@H](C(=O)NC[C@H](O)c3ccccc3)[C@H]12 0.779
C=C(/C(=C/C[C@@H](OC(C)=O)c1ccc(OCCO)cc1)c1cnc2ccccc2c1)C(C)C 0.97
O=C1OCC=C[C@H]2OC34C=CCN(CCN5CCOCC5)C(=O)[C@H]3N(CCCO)C(=O)[C@@H]4[C@@H]12 (stereo not given in full) -1.19
COCC(=C=CC[C@H](O)c1ccccc1OCCO)C[C@H](O)c1cc(Cl)cc(Cl)c1O 3.52
COC(=O)c1c(CC[C@@H](CO)NC(=O)N2CCC[C@H]2Cn2cc(-c3ccccn3)nn2)oc(C(C)=O)c1C(=O)OC -0.741
C=CCN(Cc1ccccc1)C(=O)C(c1cccs1)N(CCOCCO)C(=O)/C=C\C(=O)O (stereo not given) -0.281
CCN(CC)c1ccc(N2CC=CC34O[C@@H]5/C=C\CCCOC(=O)C5[C@H]3C(=O)N(CCO)[C@@H]4C2=O)cc1 (stereo not given in full) 0.041
C=CC[C@@]1(C(N)=O)N=C(c2ccc(OCCCO)cc2)O[C@@H]1c1ccccc1CN=[N+]=[N-] -0.413
O=C1c2ccccc2[C@](Cc2ccccc2I)(C(=O)NC2CC2)[C@H](c2ccc(CO)cc2)N1C1CCCCC1 1.36
O=C(NCc1ccccc1)[C@@]1(CCS(=O)(=O)c2ccccc2)N=C(c2ccc(OCCCO)cc2)O[C@H]1c1ccccc1 1.99
CCCCCN1CC=CC23O[C@@H]4/C=C\CCCOC(=O)C4[C@H]2C(=O)N(CCCO)[C@@H]3C1=O (stereo not given in full) -0.678
C=CCNC(=O)[C@@H]1[C@H]2C(=O)O[C@H](c3ccccc3)[C@H](c3ccccc3)N2[C@H](c2ccccc2OCCO)[C@@]12C(=O)N(C(=O)OCCOC)c1ccc(C#CCNC(N)=O)cc12 0.466
COCCOC(=O)N1C(=O)[C@@]2(c3cc(C#CCCO)ccc31)[C@H](C(=O)N1CCN(c3ncccn3)CC1)[C@H]1C(=O)O[C@H](c3ccccc3)[C@H](c3ccccc3)N1[C@@H]2c1ccccc1OCCO 0.761
COc1ccc(CCN2C(=O)[C@@]3(c4ccc([N+](=O)[O-])cc4)CC(=O)N(C4CCCCC4)[C@@H]3c3ccc(CO)cc32)cc1 -0.138
CCOC(=O)C[C@H]1[C@H](OC(=O)c2ccc(C(=O)c3ccccc3)cc2)[C@@H](NC(=O)c2ccc(-c3ccccc3)cc2)c2cc(OCCCO)ccc2N1C(=O)c1ccccc1 -0.16
COC(=O)C(CC#Cc1ccc2c(c1)[C@]1(C(=O)N2)[C@H](c2ccc(O)cc2)N2[C@H](c3ccccc3)[C@H](c3ccccc3)OC(=O)[C@H]2[C@@H]1C(=O)Nc1nc2ccccc2s1)C(=O)OC -1.84
O=C1[C@H]2C=C(Br)[C@H](C[C@@H]2OCCCCO)[C@@]12CO2 -0.0393
Cc1ccc(C(C)CC(O)C2C=CC3C(=O)N(c4ccccc4)C(=O)C3N2Nc2ccc([N+](=O)[O-])cc2)o1 (stereo not given) 1.49
COCCOC(=O)N1C(=O)[C@@]2(c3cc(C#CCCO)ccc31)[C@H](C(=O)Nc1nc3ccccc3s1)[C@H]1C(=O)O[C@H](c3ccccc3)[C@H](c3ccccc3)N1[C@@H]2c1ccc(OCCO)cc1 1.34
